# ATXN2 expr inh: ATXN2 expression inhibition; HEK-293 ATXN2-luciferase reporter, luminescence, 24 h; Potency, µM (top dose mostly 57 µM), without a hit: top-dose activity change, negative = inhibition, most hits filed as inhibitors; hit rate 0.72% among 360,000; AID 1745845; also: % is scaled to controls: 0 for no effect and ±100 for the full control effect; nearly all actives have a fitted effect of over 55% in size
#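 ATXN2-luciferase reporter cells (luciferase flanked by upstream and downstream ATXN2 gene portions) were treated 24 h at 37 °C with compounds at up to 57 uM. SteadyGlo luminescence gave expression; GF-AFC fluorescence gave viability.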
# Nrf2 inh: blocks Nrf2 signaling. A549 ARE-Fluc reporter, luciferase luminescence, 18-24 h. Potency, µM (highest dose often 46 µM), inactives show top-dose activity change, negative = inhibition, actives largely listed as inhibitors. hit rate 2.1% among 360,000; also: % is scaled to controls: 0 for no effect and ±100 for the full control effect; nearly all actives have a fitted effect of over 60% in size
#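 Concentration-response testing used A549 ARE_Fluc cells at 5000 cells/well. Following an 18-24 h compound incubation, viability was read by fluorescence (Ex 405/Em 525) and luciferase output by luminescence.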
# A549 tox-1: counter-screen for Nrf2 inhibitors: cytotoxicity in A549 cells. A549 ARE-Fluc cells, CellTiter-Fluor viability, 18-24 h. Potency, µM (top dose mostly 46 µM), inactives show at the top dose activity change, negative = cytotoxicity, usual class: inhibitors. hit rate 0.16% among 390,000. AID 504648; also: % is scaled to controls: 0 for no effect and ±100 for the full control effect
#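 A549 ARE_Fluc cells in 5% FBS OPTI-MEM were exposed to compounds in concentration-response for 18-24 h at 37 deg C. Viability was read by CellTiter-Fluor fluorescence (Ex 405/Em 525) after 30 min, before the luciferase read.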
# ATXN viability: reduces viability in counter-screen for ATXN expression inhibitors | S2 cells (HEK-293 line with an ATXN2-luciferase reporter) viability, CellTiter-Fluor protease fluorescence, 24 h | Potency, µM (titrated, usually from 56.7 µM), hits mostly cytotoxic | hit rate 0.49% among 400,000 | AID 651635; also: nearly all actives have a fitted effect of over 40% in size
# Nrf2 ARE act: Nrf2 pathway activation. AREc32 ARE-luciferase reporter (MCF7-derived line), luminescence, 24 h. AID 624171. Potency, µM (highest dose often 46.1 µM), inactives show at the top dose activation, hits mostly activators. hit rate 0.31% among 410,000; also: % of control where 0% means no effect; nearly all actives have a fitted effect of over 65% in size
#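 AREc32 cells carrying an ARE-driven firefly luciferase reporter were seeded at 1000 cells/well in OPTI-MEM with 5% FBS, then exposed to compound for 24 hr at 37 deg C. Luminescence was read with Steady-Glo after 30 min at RT.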
# FLuc counter 3: counter-screen for Nrf2 inhibitors: firefly luciferase enzyme inhibition. shares compounds with Nrf2 inh. purified firefly luciferase, luminescence inhibition. Potency, µM (highest dose often 57.5 µM), without a hit: at the top dose activity change, negative = inhibition, usual class: inhibitors. hit rate 4% among 1,400; also: % is scaled to controls: 0 for no effect and ±100 for the full control effect; nearly all actives have a fitted effect of over 65% in size
# Target sequence (P08659 whole entry, looked up): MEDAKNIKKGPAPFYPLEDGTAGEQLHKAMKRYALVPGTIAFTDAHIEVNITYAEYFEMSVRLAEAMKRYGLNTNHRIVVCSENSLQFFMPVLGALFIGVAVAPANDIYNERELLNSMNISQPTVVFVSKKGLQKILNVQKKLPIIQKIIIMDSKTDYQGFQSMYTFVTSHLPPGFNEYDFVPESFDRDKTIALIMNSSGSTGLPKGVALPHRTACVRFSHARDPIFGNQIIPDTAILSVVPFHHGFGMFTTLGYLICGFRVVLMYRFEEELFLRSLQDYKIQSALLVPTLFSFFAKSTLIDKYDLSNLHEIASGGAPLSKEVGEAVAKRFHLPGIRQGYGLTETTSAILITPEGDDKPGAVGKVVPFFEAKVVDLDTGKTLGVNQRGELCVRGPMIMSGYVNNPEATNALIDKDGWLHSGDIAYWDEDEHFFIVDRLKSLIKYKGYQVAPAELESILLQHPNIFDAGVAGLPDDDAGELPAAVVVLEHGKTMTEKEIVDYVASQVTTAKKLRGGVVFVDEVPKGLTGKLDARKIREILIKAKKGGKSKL
# A549 tox-2: A549 cytotoxicity, Nrf2 inhibitor counterscreen | shares compounds with Nrf2 inh | A549 ARE-Fluc cells, cytotoxicity counterscreen | Potency, µM (highest dose often 46.1 µM), for the others: at the highest dose activity change, negative = cytotoxicity, hits mostly inhibitors | hit rate 2% among 1,400 | AID 720523;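 also: cells exposed to compounds for 18 to 24 hours; % is scaled to controls: 0 for no effect and ±100 for the full control effect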
# ARE-Fluc inh: confirmation of Nrf2 inhibitors in A549 ARE reporter cells; A549 ARE-firefly luciferase reporter, luminescence; shares compounds with Nrf2 inh; hit rate 74% among 1,400; Potency, µM (highest dose often 46.1 µM), inactives show at the highest dose activity change, negative = inhibition, hits mostly inhibitors; also: % is scaled to controls: 0 for no effect and ±100 for the full control effect; nearly all actives have a fitted effect of over 65% in size
# * = called active by the depositor; i = inactive; ? = inconclusive; nt = no result given. Only some compounds are listed: those with a hit (about 2.9% of all), similar ones and a draw of the others. Calls follow the shape of the dose curve; as a rule, active = well fitted curve in the direction sought with a large enough effect; inconclusive = small, poorly fitted or top-dose-only effect, or another doubt; inactive = no such curve, though single readings can be large; an effect the other way counts as inactive or inconclusive. Potency is read from the fitted curve at half-maximal effect.
SMILES,ATXN2 expr inh,Nrf2 inh,A549 tox-1,ATXN viability,Nrf2 ARE act,FLuc counter 3,A549 tox-2,ARE-Fluc inh
CC12C=CC(=O)C=C1CCC1C3CCC(O)(C(=O)CO)C3(C)CC(O)C12F (stereo unspecified),-6%,0.01µM*,-5%,i,2%,4%,-8%,0.01µM*
Cc1sc2ncnc(NC3CCN(Cc4ccccc4)CC3)c2c1C,-30%,4.6µM*,?,i,3%,2%,-14%,5.8µM*
COCC1CCN(C(=O)c2cc(COc3cccc4cnccc34)on2)CC1,?,?,-1%,?,-1%,nt,nt,nt
Cn1c(=O)c2c(nc(NCc3ccco3)n2C/C=C/c2ccccc2)n(C)c1=O,?,4.1µM*,?,?,5%,0%,-19%,7.3µM*
Cc1cc(C(=O)N2CCOc3ccc(CN4CCC(Oc5cccnc5)CC4)cc3C2)c(C)o1,nt,nt,nt,i,nt,nt,nt,nt
COc1cccc2c1C(=O)c1c(O)c3c(c(O)c1C2=O)CC(O)(C(C)=O)CC3OC1CC(N(C)C)C(O)C(C)O1 (stereo unspecified),?,2.3µM*,?,?,-1%,-25%,?,1µM*
Cc1ccc(S(=O)(=O)N2C[C@@H]3CCCC[C@@H]3[C@@H](C)[C@H]2c2cn(Cc3ccccc3)c3ccccc23)cc1,?,1.8µM*,-1%,?,-1%,2%,-16%,2.9µM*
CC(=O)O[C@]1(C(C)=O)CC[C@H]2[C@@H]3C=C(Cl)C4=CC(=O)[C@@H]5C[C@H]5[C@]4(C)[C@@H]3CC[C@@]21C,-15%,nt,nt,nt,nt,nt,nt,nt
CN1CC(=O)NC1=NC(=O)Nc1cccc(Cl)c1,-5%,nt,nt,nt,nt,nt,nt,nt
O=C(c1ccccc1-n1cccn1)N1CCOc2c(cc(-c3ncc(C(F)(F)F)cc3Cl)cc2OCC2CCCO2)C1 (stereo unspecified),nt,nt,nt,i,nt,nt,nt,nt
C[C@H]1C[C@H]2[C@@H]3CCC4=CC(=O)C=C[C@]4(C)[C@@]3(Cl)[C@@H](O)C[C@]2(C)[C@@]1(O)C(=O)CO,?,0.015µM*,-23%,i,1%,3%,-10%,0.015µM*
CCc1cccc(NC(=O)Cn2c(=O)n(CC3CCC(C(=O)NCCc4ccccc4)CC3)c(=O)c3ccccc32)c1 (stereo unspecified),6%,-3%,3%,i,2%,nt,nt,nt
COc1cc(C(=O)N/N=C/c2ccc(OC(=O)c3ccccc3Cl)c(OC)c2)ccc1O,-10%,1.5µM*,-2%,i,3%,0.54µM*,2%,0.92µM*
CCCCOc1cccc(C(=O)Nc2ccc3oc(-c4cccnc4)nc3c2)c1,-18%,6.5µM*,-11%,?,-1%,-16%,-1%,7.3µM*
O=C(Cn1cnc2ccccc21)Nc1cccc(S(=O)(=O)N2CCCC2)c1,-19%,5.8µM*,-16%,i,-1%,-1%,-1%,9.2µM*
COc1ccccc1OCC(O)Cn1c(=N)n(Cc2ccccc2)c2ccccc21 (stereo unspecified),?,-25%,?,?,4%,nt,nt,nt
CC1(C)CC(N2CCCCC2)=CC(=[N+]2CCCCC2)C1,?,2.3µM*,-21%,?,0%,2%,-13%,9.2µM*
COc1ccc(CCNC(=O)CCCn2c(=O)c3ccccc3n(Cc3ccccc3C)c2=O)cc1OC,-1%,10%,-1%,i,0%,nt,nt,nt
CCN1CCN(C(=S)c2ccc(-c3ccccc3)cc2)CC1,?,5.2µM*,-1%,i,-2%,?,-2%,6.5µM*
COCC(=O)Nc1cc(C(=O)N2CCCC(C(C)=O)C2)cc2nc(-c3ccccc3)n(C)c12 (stereo unspecified),nt,nt,nt,i,nt,nt,nt,nt
Cc1ccccc1OCCn1c(C)nc2ccccc21,-29%,8.2µM*,3%,i,-1%,-15%,2%,?
Clc1cc2c(cc1/C=N/Nc1nc(N3CCOCC3)nc(N3CCOCC3)n1)OCO2,1%,-24%,-2%,i,5%,nt,nt,nt
COc1cc(CNc2ccc3[nH]c(=O)[nH]c3c2)cc(Cl)c1OCc1ccccc1F,-30%,?,?,?,9%,nt,nt,nt
CN(C)c1cccc(S(=O)(=O)N2CCN(S(=O)(=O)c3ccc4c(c3)OCCO4)CC2)c1,nt,4%,-3%,nt,nt,nt,nt,nt
O=C(NC(=S)Nc1ccc(Cc2ccncc2)cc1)c1ccc(F)cc1,nt,5.8µM*,0%,?,4%,-17%,7%,?
SMILES,ATXN2 expr inh,Nrf2 inh,A549 tox-1,ATXN viability,Nrf2 ARE act,FLuc counter 3,A549 tox-2,ARE-Fluc inh
COc1ccc(OC)c(/C=C/c2ccc3ccccc3[n+]2C)c1,nt,nt,nt,nt,nt,-2%,-33%,7.3µM*
Cc1cc(C)c(NC(=O)CSc2ncc3c(n2)-c2cc(Cl)ccc2N(C)S3(=O)=O)c(C)c1,nt,4.6µM*,-18%,nt,-1%,3%,-19%,30%
Cc1ccccc1C(=O)NC(=S)Nc1ccc(S(=O)(=O)N2CCN(C)CC2)cc1,0%,nt,15%,i,0%,nt,nt,nt
O=C(Oc1ccc(N(Cc2cccs2)C2=NS(=O)(=O)c3ccccc32)cc1)c1ccccc1Cl,-29%,1µM*,-5%,i,-1%,-2%,-1%,3.7µM*
CCCCn1c(SCC(=O)Nc2nnc(C(C)C)s2)nc2c1c(=O)n(C)c(=O)n2C,-17%,7.3µM*,?,i,-1%,1%,-18%,16µM*
CC(C)c1c(C(=O)N(C)Cc2cccc3ncccc23)cnn1-c1nccc(-c2ccco2)n1,nt,nt,nt,i,nt,nt,nt,nt
O=C(CCCc1nc2ccccc2s1)Nc1nccs1,?,1%,-11%,i,2%,nt,nt,nt
CCOC(=O)N1CCN(S(=O)(=O)c2ccc(C(=O)NNc3nc4ccc(Cl)cc4s3)cc2)CC1,?,5.8µM*,?,i,0%,-12%,-19%,7.3µM*
COc1ccc(CC(=O)Nc2cccc(S(=O)(=O)N3CCCC3)c2)cc1OC,?,4.6µM*,-21%,i,3%,0%,-13%,7.3µM*
Cc1ccc2[nH]c(O)c(N=NC(N)=S)c2c1,nt,-24%,-3%,i,0%,nt,nt,nt
COc1ccc(C)cc1NC(=O)CSc1ccc(-c2sc(C)nc2C)nn1,-12%,9.2µM*,-20%,?,0%,?,-19%,?
O=C(NCCc1nnc2n1CCN(Cc1c(F)cccc1F)CC2)c1ccc(F)cc1,nt,nt,nt,i,nt,nt,nt,nt
Cc1ccc(C2CC(=O)n3nc(-c4ccc(F)cc4)nc3S2)cc1 (stereo unspecified),-4%,3%,-3%,i,0%,nt,nt,nt
